Measured values from PubChem BioAssay (NCATS).
Results filed as inconclusive are left out. Active and inactive are the calls of the source. The call rests on the fitted dose curve; in most records, active means well fitted curve in the direction sought with a large enough effect; inconclusive means small, poorly fitted or top-dose-only effect, or another doubt; inactive means no such curve, though single readings can be large; an effect the other way counts as inactive or inconclusive.

How the values were obtained:
[1] = molecular target: Phospholipid hydroperoxide glutathione peroxidase GPX4 (Homo sapiens) (UniProt P36969); experiment: Primary qHTS Assay for Inhibitors of Recombinant Selenoprotein Glutathione Peroxidase 4 (GPX4) (AID 1845192); conditions: recombinant GPX4, GR-coupled NADPH fluorescence, 15 min; series mostly up to 27.8 µM; further: nearly all actives have a fitted effect of over 65% in size; on activity change, negative = inhibition: on the % scale 0 is the no-effect control and ±100 the full control effect
Summary of the method: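 GR-coupled assay: recombinant GPX4 preincubated 30 min with compound at room temperature; final 200 nM GPX4, 1 mM GSH, 0.5 mM cumene hydroperoxide, 0.5 mM NADPH, 100 nM GR, 0.01% BSA, pH 7.5 Tris. NADPH fluorescence (340/450 nm) read at 0 and 15 min.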

[2] = Primary fluorescence-based thiol-reactive (MSTI) qHTS assay for identification of artifact compounds. (AID 1845221); conditions: MSTI thiol-reactivity probe, 1 h; series mostly up to 53.8 µM;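 further: thiol-reactive compounds lower the probe fluorescence signal; nearly all actives have a fitted effect of over 65% in size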
Summary of the method: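 MSTI probe at 4 uM final in 2% DMSO/PBS pH 7.4; compounds, 1 h at room temperature in dark. Fluorescence Ex/Em 525/598 nm, normalised to Acetyl-MSTI and MSTI, fitted to 4-parameter Hill.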

[3] = molecular target: Luciferin 4-monooxygenase (Photinus pyralis) (UniProt P08659); experiment: Primary firefly luciferase (FLuc) qHTS assay for identification of artifact compounds. (AID 1845220); conditions: purified firefly luciferase, luminescence, 5 min; series mostly up to 54.1 µM; further: nearly all actives have a fitted effect of over 60% in size;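 on activity change, negative = inhibition: plate controls were DMSO vehicle for no effect and no enzyme for full effect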
Summary of the method: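 Titrated compounds were incubated 15 min at RT, protected from light, with luciferin and ATP at 10 uM; reaction started with 10 nM FLuc, luminescence imaged at 5 min, and concentration-response fitted by Hill equation.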

[4] = tested on: Nanoluciferase (engineered Oplophorus gracilirostris luciferase); experiment: Primary Nanoluciferase (NLuc) qHTS assay for identification of artifact compounds. (AID 1845222); conditions: NLuc-conditioned medium, Nano-Glo luminescence, 5 min; series mostly up to 54.1 µM;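 further: NLuc secreted into diluted conditioned medium of S16 cells; 0% = DMSO and -100% = no enzyme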
Summary of the method: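 qHTS format, against NLuc in S16 cell-conditioned medium. Nano-Glo substrate 1:100 was added after 15 min at room temperature. Luminescence was taken after a further 5 min.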

Sequence of Phospholipid hydroperoxide glutathione peroxidase GPX4 (Homo sapiens) (P36969 whole entry, looked up): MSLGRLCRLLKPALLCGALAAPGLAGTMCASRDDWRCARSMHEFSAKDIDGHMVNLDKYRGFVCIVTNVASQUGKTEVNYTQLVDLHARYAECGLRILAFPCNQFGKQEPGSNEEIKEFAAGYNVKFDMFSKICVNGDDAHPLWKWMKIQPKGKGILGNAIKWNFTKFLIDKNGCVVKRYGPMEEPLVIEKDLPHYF

CCOc1ccc(-c2cc(NC(=O)c3c(F)cccc3F)c(C(=O)O)s2)cc1
inactive: Potency [1] | Potency [2]

CC(C)=CCC[C@](C)(O[C@@H]1O[C@H](CO[C@@H]2OC[C@H](O)[C@H](O)[C@H]2O)[C@@H](O)[C@H](O)[C@H]1O)[C@H]1CC[C@]2(C)[C@@H]1[C@H](O)C[C@@H]1[C@@]3(C)CC[C@H](O[C@@H]4O[C@H](CO)[C@@H](O)[C@H](O)[C@H]4O[C@@H]4O[C@H](CO)[C@@H](O)[C@H](O)[C@H]4O)C(C)(C)[C@@H]3CC[C@]12C
inactive: Potency [1] | Potency [3] | Potency [2] | Potency [4]

COc1cc(OC)cc(-c2ccc3c(-c4ccc(F)cc4)[nH]nc3n2)c1
inactive: Potency [1] | Potency [3] | Potency [2] | Potency [4]

O=C(O)c1ccnc2cc(-c3nc4ccccc4n3CCN3CCCCC3)sc12
inactive: Potency [3] | Potency [2] | Potency [4]

COC(=O)C1C(O)CCC2CN3CCc4c([nH]c5ccccc45)C3CC21 (stereo not given)
inactive: Potency [1] | Potency [3] | Potency [4]

O=C(Nc1ccc(N2CCC(C(=O)N3CCOCC3)CC2)cc1)c1cnc(Oc2ccccc2)nc1
inactive: Potency [1] | Potency [3] | Potency [4]

CC1(C)O[C@H]2CC(=O)OC[C@@]23C1=C(O)C(=O)[C@]1(C)C3CC[C@@]2(C)[C@H](c3ccoc3)OC(=O)[C@H]3O[C@]321 (stereo not given in full)
inactive: Potency [3] | Potency [2] | Potency [4]

C[C@@H]1O[C@@H](OC2C(O[C@H]3[C@H](O[C@H]4CC[C@@]5(C)C(CC[C@]6(C)C5CC=C5C7CC(C)(C)CC(O)[C@]7(C)CC[C@]56C)C4(C)C)O[C@H](C(=O)O)[C@@H](O)[C@@H]3O)OC(CO)C(O)C2O)[C@H](O)[C@H](O)[C@H]1O (stereo not given in full)
inactive: Potency [1] | activity change, negative = inhibition [3] 2.46% [at 11.6 µM] | activity change, negative = thiol reactive [2] 22.1% [at 11.5 µM] | activity, negative = inhibition [4] 0% [at 11.6 µM]

CCCCS(=O)(=O)NC(Cc1ccc(OCCCCC2CCNCC2)cc1)C(=O)O (stereo not given)
inactive: Potency [1] | Potency [3] | Potency [2] | Potency [4]

CC1=C2C(=O)C=C(CO[C@@H]3O[C@H](CO)[C@@H](O)[C@H](O)[C@H]3O)[C@@H]2[C@H]2OC(=O)[C@H](C)[C@@H]2CC1
inactive: Potency [1] | Potency [3] | Potency [4]

COC(=O)C1=CO[C@@H](O[C@@H]2O[C@H](CO)[C@@H](O)[C@H](O)[C@H]2O)C2C1CC(O)C2C (stereo not given in full)
inactive: Potency [1] | Potency [3] | Potency [2] | Potency [4]

COc1ccc(/C=C/C(=O)O[C@@H]2[C@@H](OC(C)=O)[C@@H](OC(C)=O)[C@H](O[C@H]3[C@@H]4C=CO[C@@H](O[C@@H]5O[C@H](CO)[C@@H](O)[C@H](O)[C@H]5O)[C@@H]4[C@@]4(CO)O[C@@H]34)O[C@H]2C)cc1
inactive: Potency [1] | Potency [3] | Potency [2] | Potency [4]

NC1Nc2ccccc2C1(N)CC1NC(=O)C(Cc2ccccc2)NC(=O)C(Cc2ccccc2)NC1=O (stereo not given)
inactive: Potency [1] | Potency [3] | Potency [4]

CCc1cccc2c3c([nH]c12)[C@@](CC)(CC(=O)O)OCC3
inactive: Potency [1] | Potency [3] | Potency [4]

CC1(C)C2CC[C@]3(C)C(C(=O)C=C4[C@H]5C[C@@](C)(C(=O)O)CC[C@]5(C)CC[C@]43C)[C@@]2(C)CC[C@@H]1O (stereo not given in full)
inactive: Potency [1] | Potency [3] | Potency [2] | Potency [4]

COCCCc1sc(-c2ccccc2)nc1C(=O)Nc1ccccc1-c1nc2cc(CN3CCCC3)cnc2s1
inactive: Potency [1] | Potency [3] | Potency [4]

CC(C)C[C@H](NC(=O)[C@@H]1O[C@H]1C(=O)O)C(=O)NCCCCN=C(N)N
inactive: Potency [1] | Potency [3] | Potency [2] | Potency [4]

CC1(C)CC=C(c2cnc3ccccc3c2)c2cc(C(=O)Nc3ccc(C(=O)O)cc3)ccc21
inactive: Potency [1] | Potency [3] | Potency [2] | Potency [4]

CN1CCCC1Cc1c[nH]c2ccc(CCS(=O)(=O)c3ccccc3)cc12 (stereo not given)
inactive: Potency [1] | Potency [3] | Potency [2] | Potency [4]

C[C@@H](CC[C@@H]1[C@@]2(C)CCCC(C)(C)C2CC[C@@]1(C)O)CC(=O)O (stereo not given in full)
inactive: Potency [1] | Potency [3] | Potency [2] | Potency [4]

NC1=NC2(c3cc(NC(=O)c4ccc(F)cn4)ccc3F)COCC2CS1 (stereo not given)
inactive: Potency [1] | Potency [3] | Potency [2] | Potency [4]

CC1CC(O)/C=C/C(O)/C=C\C(=O)O1 (stereo not given)
inactive: Potency [1] | Potency [3] | Potency [2] | Potency [4]

CC(=O)OCC(Cc1ccccc1)NC(=O)C(Cc1ccccc1)NC(=O)c1ccccc1 (stereo not given)
inactive: Potency [1] | Potency [3] | Potency [2] | Potency [4]

CCc1nnc(NS(=O)(=O)c2ccc(NC(=S)NC(=O)/C=C/c3ccc(F)cc3)cc2)s1
inactive: Potency [1] | Potency [3] | Potency [4]
